Data taken from PubChem BioAssay AID1794845 (National Center for Advancing Translational Sciences (NCATS), 2023).
Screen size: about 6,900 compounds; fewer than 10 were called active. The call rests on the fitted dose curve; in most records, active means well fitted curve in the direction sought with a large enough effect; inconclusive means small, poorly fitted or top-dose-only effect, or another doubt; inactive means no such curve, though single readings can be large or run the other way. These entries were drawn from the full list.

target: Metallo-beta-lactamase type 2 (Klebsiella pneumoniae) (UniProt C7C422); assay: qHTS to identify inhibitors of the New Delhi Metallo-beta-lactamase (NDM): primary screen against the NCATS Gemini Collection; settings: NDM-1 enzyme, meropenem hydrolysis, absorbance 300 nm; series mostly up to 38.4 µM
From the text: Assay Submitter (PI): James Inglese Ph.D., Patricia Dranchak Ph.D., Mahesh Aitha Ph.D. Assay Development and Screening Technology Laboratory (ADST) National Center for Advancing Translational Sciences (NCATS), Rockville, MD National Institute of Health (NIH), Bethesda, Maryland The metallo-beta-lactamases (MBL) are a main antibiotic resistance mechanism evolved by bacteria. There is an urgent clinical need for MBL inhibitors to mitigate this growing threat. To support a machine-based learning study, qHTS has been used to experimentally test inhibitors identified by prediction tools.
PROTOCOL TABLE (as described by Inglese et al., 2007) SEQUENCE No. (e.g., 1, 2, 3, etc.); […] (e.g., enzyme, Incubation, Reagent, etc.); VALUE; DESCRIPTION 1; NDM-1; 4 uL of 3 nM enzyme [2 nM final] in 50 mM HEPES (pH 7.0), 1 uM […], 0.01% Tween20; Use BioRaptr to dispense into Aurora black, clear bottom low base 1536-well plates 2; Compounds; 23 nL; Use Pin Tool (Wako) to transfer DMSO control and library compounds in DMSO 3; Incubate; >30 min 4; Reagent; 2 uL of 150 uM meropenem [50 uM final] 5; Incubate; 30 min. 6; Detector; Absorbance at 300 nm (bandwidth = 5 nm, 25 flashes/well) on Tecan Infinity NOTES (numbers refer to sequence above) 1; Column 1 of each plate received assay buffer without enzyme and columns 2-48 received enzyme for a final assay concentration of 2 nM. 2; Control plate contained DMSO in columns 1, 2, 3, and 4. 3; Compound interaction with enzyme. 4; Meropenem substrate was prepared in the same assay buffer as step 1 for a final assay concentration of 50 uM and added to all wells across the assay plates. 5; Substrate interaction with enzyme, plateau phase of kinetics. 6; Default reader settings were applied for absorbance read at 300 nm, bandwidth = 5 nm, 25 flashes/well. References: Inglese J, Shamu CE, Guy RK. 2007. Reporting data from high-throughput screening of small-molecule libraries. Nat Chem Biol. doi:10.1038/nchembio0807-438 Yasgar A, Shinn P, Jadhav A, Auld D, Michael S, Zheng W, Austin CP, Inglese J, Simeonov A. 2008. Compound Management for Quantitative High-Throughput Screening. J Lab Autom 13:79 - 89. doi:10.1016/j.jala.2007.12.004

Sequence of Metallo-beta-lactamase type 2 (Klebsiella pneumoniae) (C7C422 whole entry, looked up): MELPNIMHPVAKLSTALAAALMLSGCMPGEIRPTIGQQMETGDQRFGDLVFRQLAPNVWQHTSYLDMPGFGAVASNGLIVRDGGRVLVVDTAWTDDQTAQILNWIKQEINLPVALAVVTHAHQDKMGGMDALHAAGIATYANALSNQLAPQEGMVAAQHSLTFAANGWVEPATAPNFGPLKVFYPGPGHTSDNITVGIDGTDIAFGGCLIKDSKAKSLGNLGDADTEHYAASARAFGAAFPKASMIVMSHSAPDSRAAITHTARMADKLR

outcome, inactive:
CN1C(=O)[C@H]2CN(Cc3cn[nH]c3-c3cccs3)C[C@H]2C1=O
CCOCCn1c(=O)[nH]c2cc(C(=O)NCCn3cnnc3)ccc21
Cn1cnnc1-c1nn(C)c2c1CNCC2
COc1ccc(-c2nc(N3CCOCC3)cc3c2CN(Cc2ccccc2)C3=O)cn1
O=C(c1ccc(Cl)cc1)N1CCN(Cc2ccccc2-c2cccnc2)CC1
CCOCCn1nc(C)cc1C(=O)N[C@H]1[C@H]2CCO[C@H]2[C@@H]1N(C)C
CCn1c(CO)nnc1C1CC(NC(=O)c2[nH]c3ccc(OC)cc3c2C)C1 (centres undefined)
O=C(NCCCc1ccccc1F)[C@@]12CNC[C@@H]1CN(Cc1ccccc1)C2
CCCNc1ccc2nncn2n1
COc1cc(OC)cc(-c2onc(C)c2C(=O)NCc2ccccc2C)c1
CS(=O)(=O)NC[C@H]1Cn2ccnc2CO1
Cc1noc(C)c1[S+](=O)([O-])N1CCc2nc(-c3ccccc3)nc(-c3ccc(Cl)cc3)c2C1
Cc1ccc2nc(C(NC(=O)C3CCN(CC(N)=O)CC3)C(C)C)[nH]c2c1 (centres undefined)
COc1cc2c(cc1NS(C)(=O)=O)C(c1cccc3c1OCO3)CC(=O)N2 (centres undefined)
Cn1cc(-c2ccc3c(n2)CN(Cc2ccc(F)cc2)C(=O)CO3)cn1
Cc1nn(-c2ccccc2)c(C)c1Cc1nc(C(C)C)no1
Cn1cncc1C(=O)N1CCC2(CC1)CNC(C(=O)O)C2 (centres undefined)
COc1cccc(N2CCN(C(=O)c3noc(-c4ccc(C)cc4)n3)CC2)c1
CCc1c(C)nn(CCNC(=O)c2cc(S(N)(=O)=O)ccc2F)c1C
COc1cc(F)ccc1-c1nc(-c2c(C)noc2C)cc2cc(C)oc12
COCCCN(CCC(=O)NCc1ccc2c(c1)OCO2)C(=O)c1cc(C)oc1C
Cc1cnc(CCNS(=O)(=O)c2cccc(F)c2)n1C(C)C
Cc1cccnc1NCCNC(=O)c1ccc(S(N)(=O)=O)cc1
CCCN1CCC2(CCN([S+](=O)([O-])c3cccs3)CC2)Oc2ccccc21
Cc1ccc(C(=O)N2CCCC2C(=O)N2CCCC2c2nc3ccncc3[nH]2)cc1 (centres undefined)
O=C(c1ccoc1)N1CCN(c2cc(C3CC3)ncn2)CC(O)C1 (centres undefined)
Cc1n[nH]c(C)c1CNC(=O)C1CCN(c2cn[nH]c(=O)c2)C1 (centres undefined)
COCCC1(NC(=O)C2CC2)CCN(C(=O)c2ccccn2)CC1
O=C1CC2(CCN(C(=O)c3ccccn3)C2)Nc2ccccc2N1 (centres undefined)
O=C1Cc2c(-c3ccccc3OCc3ccccc3)n[nH]c2CN1Cc1ccccn1
CCCc1ccc2oc(C(=O)N(C)CCC3CCCCO3)c(C)c2c1 (centres undefined)
O=C1NCCCc2[nH]c(-c3cnn(-c4ccc(F)cc4)c3)nc21
CCc1nc2c(c(-c3ccc(Cl)cc3)n1)CN(Cc1ccccn1)CC2
CCN1CCC(CC(=O)N2CCC(C3CCN(C(=O)NC)CC3)C2)CC1 (centres undefined)
CN(C)S(=O)(=O)N1CCc2nn(C)c(=O)n2CC1
CC(=O)c1ccc(NC(=O)N[C@H]2CCN3C(=O)[C@@H](Cc4ccccc4)NC(=O)[C@H]23)cc1
CCn1ccc(C(=O)N2CC(c3nc(CCOCC4CC4)no3)C2)n1
NC(=O)[C@@H](Cc1ccccc1)NC(=O)[C@@H]1C[C@@H](NS(=O)(=O)c2cccs2)CCN1C(=O)CSCC(=O)O
COc1cccc(CCC(=O)N2CCC(OCC3CC3)C2)c1 (centres undefined)
CN1C(=O)CC[C@]2(C(=O)NCc3ccco3)CCCC[C@@H]12
Cc1cn2nnc(C(=O)N3CCC(C(=O)Nc4cccc(F)c4)CC3)c2c(=O)[nH]1
COc1ccc(CN(C)C2CCCN(CCc3ccccc3)C2)c(OC)c1OC (centres undefined)
CC(=O)N1CCC(OCCOc2ccccc2)CC1
CCOc1c(CN(C)C(=O)Cn2cccc(OC)c2=O)cccc1OC
Oc1ccccc1CN1CC(CNc2cccnc2)C2(C1)CN(c1ccccc1)C2 (centres undefined)
O=C(CC1CCCC1)N1C[C@@H](CO)[C@@H]2Oc3ccc(Cl)cc3[C@@H]21
COC1CCOC2(CCN(C(=O)Cc3ccccc3)CC2)C1 (centres undefined)
CCc1ccc(S(=O)(=O)N2c3ccccc3CC2c2nnc(C3CCOCC3)o2)cc1 (centres undefined)
CC(C)(C)OC(=O)N1CC(NCc2cccc(F)c2F)C1
C1=C(c2nc(-c3ccncc3)cc3c2ccn3Cc2cccnc2)CCOC1
COC(=O)N1CCCCC1C(=O)N1CCC2(CC1)c1nc[nH]c1CCN2C (centres undefined)
O=C(N1CCCCCC1CN1CCOCC1)C1(c2ccccc2)CC1 (centres undefined)
CCC1CN(C(=O)c2ccc(NCc3cnn(CC)c3)nc2)CCN1C(C)C (centres undefined)
N#CC1CCN(C(=O)C2CCN(C(=O)c3ccc(-c4cncnc4)cc3)CC2)CC1
CC(C)C(=O)N1CCC(NCCOc2ccccc2Cl)CC1
CC(C)N(Cc1nccn1C)C(=O)CC(c1ccccc1)c1ccccc1F (centres undefined)
CCc1ccccc1NC(=O)N1C[C@@H](F)C[C@H]1C(=O)N1CCc2ccccc2C1
COCCOCc1nc(C2CCCN2C(=O)Nc2ccc(F)cc2F)no1 (centres undefined)
COc1ccc(NC(=O)[C@@H]2C[C@H](c3ccc(F)cc3)N(Cc3ccccc3Cl)C2)cn1
CN(C)C(=O)N1CCC2(CC1)CC(c1cccc(C(F)(F)F)c1)=NO2
COC1CCOC2(CCN(C(=O)CCc3nc4ccccc4s3)CC2)C1 (centres undefined)
Cc1cc(C)n(C2CCN(c3nccc(-c4ccccn4)n3)C2)n1 (centres undefined)
CN(C)Cc1nnc(C2CC(NC(=O)Cc3c[nH]c(=O)n(C)c3=O)C2)n1C (centres undefined)
O=C(C1CCCN1C(=O)Cc1ccc(F)cc1)N1CCC(N2CCOCC2=O)CC1 (centres undefined)
O=C1CCC(C(=O)N2CCSCC2)CN1CCc1cccc(F)c1 (centres undefined)
CCN(Cc1ccncc1)C(=O)c1coc(COc2cccc(C(F)(F)F)c2)n1
CCOC(=O)[C@H]1C[C@]2(CCCCNC2=O)N(C(=O)c2cccc(OC)c2)[C@H]1c1ccco1
Cc1cn2nc(C(=O)N3CCC(C(=O)NCc4ccccn4)CC3)cc2c(=O)[nH]1
Cn1cc(CN2C[C@H](C(=O)Nc3nccs3)C[C@@H]2c2cccc(C(F)(F)F)c2)cn1
COc1ccc(C(=O)N2CCC[C@H]2c2nc(-c3ccccc3)no2)cc1
COc1ccc(NC(=O)c2nc3sccn3c2-c2cccc(OC)c2)cc1
C[C@@H]1CN(C(=O)CN2CCN(c3ncccn3)CC2)C[C@@]1(O)C1CCC1
Cc1nc(C)c(C(=O)N2CCC(Cc3nc(C4CC4)n[nH]3)CC2)s1
Cn1cc(CN2CCN(c3ccc(C#N)cn3)CC2)c(-c2ccccc2)n1
CCc1cc(=O)n(CC(=O)N2CCN(c3ccccc3OC)CC2)c(-c2ccccc2)n1
COCCN1C[C@@H]2[C@H](c3ccccc31)[C@@H](CO)[C@@H](c1ccccc1)N2C(=O)COC(C)=O
Cc1ccc(CNC(=O)N(C)CC2CCOCC2)cc1
COCC(=O)N1CCC(C2CCN(C(=O)c3ccncc3)CC2)C1 (centres undefined)
COc1cccc(CCC(=O)N2CCC3(CC2)N=C(c2ccccc2)NO3)c1
CCN1c2cc(C(=O)NCc3cccc(OC)c3)ccc2C(=O)N2CCCCCC21 (centres undefined)
c1coc(-c2nnc([C@H]3CCN(Cc4c[nH]c5ccccc45)C3)o2)c1
C[C@@H]1CN(C2(C(=O)NCc3n[nH]c4c3CCC4)Cc3ccccc3C2)C[C@H](C)O1
CCOC(=O)C1c2c(OC)ccc3c2C(=CC(C)(C)CO3)CN1C(=O)C1CC1 (centres undefined)
Cc1cccc(-c2nc3ccc(C(=O)NC4CCCCCC4)cc3o2)n1
O=C1CCN(C(=O)[C@@H]2CCCN2C(=O)Nc2ccccc2)CCCCCCN1
CCc1ccc(NC(=O)Cn2nc3n(c2=O)CCCC3)cc1
COCC1CN(C)CC12CCN(Cc1sccc1C)CC2 (centres undefined)
Fc1ccccc1-c1noc(NCCc2ccc(Cl)cc2)n1
Nc1nc(CCC(=O)N[C@@H]2[C@@H](Cc3ccccc3)[C@H]3OCC[C@@H]23)cs1
O=C([C@H]1C[C@H](Oc2cccnc2)CN1C(=O)c1ccc2ccccc2n1)N1CCOCC1
O=S(=O)(c1cnc[nH]1)N1CCC(c2nc(CCOCC3CC3)no2)C1 (centres undefined)
CCc1ccc(CN2CCN(c3ccc(C(N)=O)cn3)CC2)nc1
COCC(=O)N(C1CCOCC1)C1CCN(C(=O)c2cccnc2C)CC1
CC(C)CCN1CCC(N2CCN(C(=O)c3ccc(Br)o3)CC2)C1=O (centres undefined)
Cc1cc(C(=O)NC2CCCC2)c2c(C3CCNC3)noc2n1 (centres undefined)
CCS(=O)(=O)N1CCC2(CCC2OC)CC1 (centres undefined)
Cc1cnc(CC2CCN(S(=O)(=O)c3ccc4c(c3)CCC4)CC2)n1CC1CC1
CC1CCCCN1Cc1nnc2cc(-c3nc(-c4ccccc4)no3)ccn12 (centres undefined)
COc1ccc(CN2CCc3nc(N4CCN(C)CC4)[nH]c(=O)c3CC2)c(OC)c1OC
Cn1nc2n(c1=O)CCN(C1CCSCC1)CC2
COc1ccccc1CC(=O)Nc1cccn2nc(C(C)C)nc12
O=C(C1CCCN([S+](=O)([O-])c2cccc(C(F)(F)F)c2)C1)N1CCC(c2nc3ncccc3[nH]2)C1 (centres undefined)
O=C(COc1cccc(-c2nnc3n2CCCC3)c1)NCc1ccccc1
CCNC(=O)c1c(C)oc2c1CN(Cc1ccc(Br)o1)CC2
